Measured values as given in PubChem BioAssay (NCATS).
Records with an inconclusive call do not appear. Calls of active or inactive are those of the source. Unless noted, the call rests on the fitted dose curve; in most records, active means well fitted inhibition curve with a large enough effect; inconclusive means small, poorly fitted or top-dose-only effect; inactive means flat fitted curve, though single readings scatter.

Experiments:
[1] = AP1 Signaling Pathway (AID 357; active means well fitted curve in either direction with a large enough effect, not every such curve was filed as active; further: on the % scale 0 is the no-effect control and ±100 the full control effect)
In short: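 ME-180 cells with beta-lactamase reporter under AP-1 response element, stimulated with EC50 EGF; compounds tested in titration series, 5 h at 37 °C. CCF4 substrate added 2.5 h at room temperature; 460/530 nm emission ratio gave %activity and AC50.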

[2] = target: Cytochrome P450 1A2 (Homo sapiens) (UniProt P05177); test: p450-cyp1a2 (AID 410; calls by dose curve; further: potency means the concentration at half of the fitted maximal effect;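 on activity change, negative = inhibition: -100% = full effect of reference inhibitor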)
In short: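 Inhibition was calculated relative to 57 uM furafylline (full inhibition). The reaction used human CYP1A2 at 20nM with Luciferin-ME at its Km, 100uM, driven by an NADPH-regenerating system for 60 min at room temperature.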

[3] = NFAT Signaling Pathway (AID 444; active means well fitted curve in either direction with a large enough effect, not every such curve was filed as active;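 further: carbachol stimulus at about its EC50 of 1 µM final; on the % scale 0 is the no-effect control and ±100 the full control effect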); conditions: Jurkat NFAT-bla M1, carbachol, beta-lactamase ratio, 5 h; at 17.2 µM (top of the series) unless noted
In short: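 Read-out: CCF4 FRET ratio (460 nm/530 nm) after 1 h RT dye loading, used for %activity and AC50 from titration series. Cells: Jurkat NFAT-β-lactamase/M1 line, treated with compound plus 1 uM carbachol for 5 h, 37 °C.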

[4] = Stat Signaling Pathway (AID 446; active means well fitted curve in either direction with a large enough effect, not every such curve was filed as active;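 further: ME-180 cervical cancer cells given 40 pM IL-6 alongside compound; SIE-controlled beta-lactamase reporter measured as 460/530 nm FRET emission ratio; on the % scale 0 is the no-effect control and ±100 the full control effect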)
In short: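 ME-180 cells carrying a SIE-driven beta-lactamase reporter are stimulated with 40 pM IL-6 for 5 h at 37C in the presence of compound. The 460/530 nm FRET substrate ratio is read after 2.5 h at RT. Data are normalised to 300 pM IL-6 and to 125 nM JAK inhibitor controls.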

[5] = target: Glucocorticoid receptor (Homo sapiens) (UniProt P04150); test: GR-GFP Redistribution (AID 450;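 active means compounds whose dose series gives a full or clear partial fitted curve of increased nuclear translocation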; further: potency means the concentration at half of the fitted maximal effect); conditions: U2OS GR-GFP nuclear translocation, laser cytometry, 2 h
[6] = target: Glucocorticoid receptor (Homo sapiens) (UniProt P04150); test: GR-EFC Redistribution (AID 451; calls by dose curve; further: potency means the concentration at half of the fitted maximal effect); conditions: CHO-K1 GR-EFC translocation, beta-gal luminescence, 2 h
In short: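 Translocation of GR-ED fusion to nuclear EA restores b-gal, read by luminescence after 1 h room-temperature detection. Engineered CHO-K1 biosensor cells, 1,000/well, exposed 2 h at 37 C to titrations up to 46 uM final.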

[7] = target: Mitogen-activated protein kinase 10 (Mus musculus) (UniProt Q61831); test: JNK3 AlphaScreen Assay (AID 530; active means well fitted curve in either direction with a large enough effect, not every such curve was filed as active;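 further: kinase came from lysate of stimulated human HepG2 cells; signal reports phosphorylation of biotinylated GST-cJun 1-79 at Ser73 with 10 µM ATP; on the % scale 0 is the no-effect control and ±100 the full control effect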)
In short: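 Room-temperature AlphaScreen kinase assay; pre-activated HepG2 lysate as JNK3 source, biotin-GST-cJun(1-79) substrate, 10 uM ATP, compound 15 min preincubation.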

[8] = target: 3',5'-cyclic-AMP phosphodiesterase 4B (Homo sapiens) (UniProt Q07343); test: qHTS Assay for Inhibitors of PDE-IV (AID 607; active means well fitted activation curve with a large enough effect in the main read-out, with a control signal flat, not every such curve was filed as active; further: % of control where 0% means no effect)
In short: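 HEK293 ACTOne cells with CNG channel (1000/well), endogenous PDE4; membrane potential dye, compounds up to 22.9 uM final. Fluorescence Ex 535/Em 590; RO 20-1724 (100 uM final) as reference.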

[9] = qHTS Assay for Lipid Storage Modulators (AID 1519; calls by dose curve); conditions: Drosophila S3 cells, BODIPY lipid droplet/cell ratio, laser cytometry, cells loaded with oleic acid; for activity change, negative = inhibition: at 25.7 µM (top of the series)
In short: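 Cells seeded at 5,000 per well were treated with compounds over a concentration series and loaded with oleic acid (400 uM, as added). Lipid droplet fluorescence (488 nm excitation, 500-530 nm channel) was read by laser-scanning cytometry and normalized to 20 uM Triacsin C.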

[10] = target: Ubiquitin carboxyl-terminal hydrolase 1 (Homo sapiens) (UniProt O94782); test: Inhibitors of USP1/UAF1: Pilot qHTS (AID 504865);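 further: rhodamine fluorescence freed from ubiquitin-rhodamine substrate followed over time; top concentration of the series differs between compounds; on the % scale 0 is the no-effect control and ±100 the full control effect; nearly all actives have a fitted effect of over 35% in size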
In short: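 USP1/UAF1 complex (1nM) preincubated with compound 15 min at room temperature, then Ub-Rho substrate (150nM final) added. Fluorescence read kinetically at 480/540 nm, 6 reads every 60 seconds. Buffer: 50mM HEPES pH 7.8, 0.5mM EDTA, 0.1 mg/ml BSA, 1mM TCEP, 0.01% Tween-20.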

[11] = target: Luciferin 4-monooxygenase (Photinus pyralis) (UniProt P08659); test: Biochemical firefly luciferase enzyme assay for NPC (AID 624030);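 further: purified P. pyralis luciferase at 10 nM with luciferin and ATP substrate; 0% = DMSO and -100% = full luciferase inhibition by PTC124 control; nearly all actives have a fitted effect of over 70% in size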
In short: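 Direct inhibition of firefly luciferase enzyme (10 nM final, 50 mM Tris Acetate) assessed by luminescence within 5 minutes. Percent activity scaled between DMSO and PTC124 positive control, with concentration-effect curves classified by fit quality and response.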

[12] = qHTS profiling for inhibitors of Plasmodium falciparum proliferation (AID 504749);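 further: 0% = DMSO vehicle and full inhibition = artemisinin control; nearly all actives have a fitted effect of over 60% in size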; conditions: P. falciparum in erythrocytes, SYBR Green DNA, 72 h, at 12.8 µM (top of the series)
In short: (§1)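 Three-day growth assay of blood-stage parasites in erythrocytes (0.3% parasitemia, 2.5% hematocrit) at 37 C, 5% CO2, quantified by SYBR Green DNA staining after overnight detergent lysis.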

[13] = tested on: C2A; test: as above; conditions: P. falciparum in erythrocytes, SYBR Green DNA, 72 h; series mostly up to 12.8 µM
In short: as §1

[14] = tested on: CP217; test: as above; conditions: P. falciparum in erythrocytes, SYBR Green DNA, 72 h; series mostly up to 12.8 µM
In short: as §1

[15] = tested on: CP238; test: as above; conditions: P. falciparum in erythrocytes, SYBR Green DNA, 72 h; series mostly up to 12.8 µM
In short: as §1

[16] = tested on: CP250; test: as above; conditions: P. falciparum in erythrocytes, SYBR Green DNA, 72 h; series mostly up to 12.8 µM
In short: as §1

[17] = tested on: FAB9; test: as above; conditions: P. falciparum in erythrocytes, SYBR Green DNA, 72 h; series mostly up to 12.8 µM
In short: as §1

[18] = tested on: JCK; test: as above; conditions: P. falciparum in erythrocytes, SYBR Green DNA, 72 h; series mostly up to 12.8 µM
In short: as §1

[19] = tested on: PC49; test: as above; conditions: P. falciparum in erythrocytes, SYBR Green DNA, 72 h; series mostly up to 12.8 µM
In short: as §1

[20] = tested on: SC27B; test: as above; conditions: P. falciparum in erythrocytes, SYBR Green DNA, 72 h; series mostly up to 12.8 µM
In short: as §1

[21] = measured here: cell count channel max response
[22] = measured here: lipid channel max response

Sequence of Cytochrome P450 1A2 (Homo sapiens) (P05177 whole entry, looked up): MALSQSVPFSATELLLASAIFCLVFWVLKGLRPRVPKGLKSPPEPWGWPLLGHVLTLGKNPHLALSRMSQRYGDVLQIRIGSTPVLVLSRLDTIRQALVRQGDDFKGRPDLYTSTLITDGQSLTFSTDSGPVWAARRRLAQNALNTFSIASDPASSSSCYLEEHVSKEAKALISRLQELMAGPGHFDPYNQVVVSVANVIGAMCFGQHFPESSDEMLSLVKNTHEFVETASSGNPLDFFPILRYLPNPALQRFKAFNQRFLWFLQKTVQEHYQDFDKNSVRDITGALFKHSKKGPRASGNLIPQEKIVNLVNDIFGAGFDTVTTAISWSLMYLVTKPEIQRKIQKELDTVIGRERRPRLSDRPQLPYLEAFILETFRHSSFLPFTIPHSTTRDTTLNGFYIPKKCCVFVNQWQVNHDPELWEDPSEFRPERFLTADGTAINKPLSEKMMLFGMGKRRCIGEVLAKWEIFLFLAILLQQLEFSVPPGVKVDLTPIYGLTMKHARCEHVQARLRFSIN
Sequence of Ubiquitin carboxyl-terminal hydrolase 1 (Homo sapiens) (O94782 whole entry, looked up): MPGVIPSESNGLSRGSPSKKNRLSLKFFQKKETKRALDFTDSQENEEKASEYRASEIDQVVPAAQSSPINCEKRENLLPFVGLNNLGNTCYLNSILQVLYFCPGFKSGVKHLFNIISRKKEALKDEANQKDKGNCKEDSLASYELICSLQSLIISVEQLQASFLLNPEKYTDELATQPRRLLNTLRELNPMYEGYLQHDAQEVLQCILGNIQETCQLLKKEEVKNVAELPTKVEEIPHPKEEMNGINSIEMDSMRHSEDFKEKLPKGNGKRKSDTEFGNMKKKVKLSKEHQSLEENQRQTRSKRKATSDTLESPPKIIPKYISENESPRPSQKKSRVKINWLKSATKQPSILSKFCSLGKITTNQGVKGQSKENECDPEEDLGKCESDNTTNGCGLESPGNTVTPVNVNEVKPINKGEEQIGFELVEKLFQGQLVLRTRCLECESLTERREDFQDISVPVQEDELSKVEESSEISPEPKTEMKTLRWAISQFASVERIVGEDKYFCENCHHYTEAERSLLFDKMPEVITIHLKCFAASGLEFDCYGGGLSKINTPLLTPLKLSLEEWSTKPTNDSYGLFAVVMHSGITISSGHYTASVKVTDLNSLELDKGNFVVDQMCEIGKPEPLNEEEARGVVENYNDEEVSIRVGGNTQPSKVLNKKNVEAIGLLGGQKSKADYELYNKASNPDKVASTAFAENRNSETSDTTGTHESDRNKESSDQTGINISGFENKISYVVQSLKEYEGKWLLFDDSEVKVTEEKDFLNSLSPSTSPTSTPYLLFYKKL
Sequence of Glucocorticoid receptor (Homo sapiens) (P04150 whole entry, looked up, the tested form may be a part): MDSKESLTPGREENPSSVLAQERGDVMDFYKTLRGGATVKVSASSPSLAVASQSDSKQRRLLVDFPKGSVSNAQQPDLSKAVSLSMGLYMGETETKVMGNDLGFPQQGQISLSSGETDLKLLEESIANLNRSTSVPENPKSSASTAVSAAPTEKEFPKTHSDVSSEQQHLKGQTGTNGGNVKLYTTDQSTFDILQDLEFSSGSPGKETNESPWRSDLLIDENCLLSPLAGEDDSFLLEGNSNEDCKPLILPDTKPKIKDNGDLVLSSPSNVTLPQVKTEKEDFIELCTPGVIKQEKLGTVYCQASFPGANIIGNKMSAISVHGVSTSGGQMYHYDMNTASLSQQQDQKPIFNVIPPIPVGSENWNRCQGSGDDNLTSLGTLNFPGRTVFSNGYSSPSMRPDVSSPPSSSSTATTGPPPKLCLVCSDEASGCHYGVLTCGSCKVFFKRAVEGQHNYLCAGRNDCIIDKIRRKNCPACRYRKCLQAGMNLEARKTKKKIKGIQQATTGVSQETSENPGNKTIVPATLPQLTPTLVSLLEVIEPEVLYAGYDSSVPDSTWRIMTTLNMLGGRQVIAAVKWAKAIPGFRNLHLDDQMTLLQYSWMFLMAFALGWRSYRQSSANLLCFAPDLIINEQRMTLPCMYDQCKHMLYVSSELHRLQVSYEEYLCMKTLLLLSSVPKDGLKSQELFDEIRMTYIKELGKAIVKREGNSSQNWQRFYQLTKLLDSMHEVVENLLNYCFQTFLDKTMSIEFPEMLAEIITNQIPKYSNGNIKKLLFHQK
Sequence of Luciferin 4-monooxygenase (Photinus pyralis) (P08659 whole entry, looked up): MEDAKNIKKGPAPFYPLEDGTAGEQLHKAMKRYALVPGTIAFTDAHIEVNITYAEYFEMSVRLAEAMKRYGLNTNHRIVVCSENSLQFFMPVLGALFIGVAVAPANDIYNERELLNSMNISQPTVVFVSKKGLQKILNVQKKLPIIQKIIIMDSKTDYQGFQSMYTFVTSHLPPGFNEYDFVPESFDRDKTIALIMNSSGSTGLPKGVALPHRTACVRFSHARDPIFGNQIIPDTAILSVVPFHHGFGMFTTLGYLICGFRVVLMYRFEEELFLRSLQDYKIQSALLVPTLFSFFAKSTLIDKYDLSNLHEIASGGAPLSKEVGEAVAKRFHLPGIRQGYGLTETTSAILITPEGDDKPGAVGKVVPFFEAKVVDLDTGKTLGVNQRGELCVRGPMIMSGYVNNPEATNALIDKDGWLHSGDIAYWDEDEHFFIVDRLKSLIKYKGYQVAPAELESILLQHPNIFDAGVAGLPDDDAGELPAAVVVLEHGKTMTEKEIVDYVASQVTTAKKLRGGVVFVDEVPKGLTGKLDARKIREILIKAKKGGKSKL
Sequence of 3',5'-cyclic-AMP phosphodiesterase 4B (Homo sapiens) (Q07343 whole entry, looked up): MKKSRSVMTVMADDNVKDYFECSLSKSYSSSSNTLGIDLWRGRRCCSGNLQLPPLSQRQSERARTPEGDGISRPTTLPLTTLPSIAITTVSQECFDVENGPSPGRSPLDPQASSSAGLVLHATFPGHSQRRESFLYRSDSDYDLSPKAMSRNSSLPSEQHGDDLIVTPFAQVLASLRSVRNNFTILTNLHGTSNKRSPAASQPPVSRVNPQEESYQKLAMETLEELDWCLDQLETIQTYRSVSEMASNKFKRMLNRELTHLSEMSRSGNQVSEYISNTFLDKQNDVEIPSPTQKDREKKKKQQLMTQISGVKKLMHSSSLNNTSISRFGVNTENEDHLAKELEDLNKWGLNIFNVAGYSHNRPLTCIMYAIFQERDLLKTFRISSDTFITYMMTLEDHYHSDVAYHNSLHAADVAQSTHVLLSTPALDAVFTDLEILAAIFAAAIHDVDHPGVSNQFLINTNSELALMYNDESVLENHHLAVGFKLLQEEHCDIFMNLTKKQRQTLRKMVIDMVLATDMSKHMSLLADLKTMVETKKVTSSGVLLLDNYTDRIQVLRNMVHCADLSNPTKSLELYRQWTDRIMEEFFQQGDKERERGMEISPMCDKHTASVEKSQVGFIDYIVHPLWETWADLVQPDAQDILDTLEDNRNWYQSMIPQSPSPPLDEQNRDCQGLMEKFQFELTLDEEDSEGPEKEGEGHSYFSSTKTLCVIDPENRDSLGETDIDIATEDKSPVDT

C[C@@]12CC3CC(N)(C1)C[C@@](C)(C3)C2
-3.78%: max response [9, 22]
-3.32%: max response [9, 21]
inactive: outcome [1] | Potency [2] | activity change, negative = inhibition [3] -7.73% | outcome [4] | Potency [5] > 20.6 µM | Potency [6] > 20.6 µM | Potency [7] | outcome [8] | activity change, negative = inhibition [9] -4.9% | Potency [10]

O=C(Nc1ccccc1)OC[C@H](CN1CCCCC1)OC(=O)Nc1ccccc1
active: Potency [2] 12.6 µM
-5.88%: max response [9, 21]
-11%: max response [9, 22]
inactive: outcome [1] | activity change, negative = inhibition [3] -6.24% | outcome [4] | Potency [5] > 20.6 µM | Potency [6] > 20.6 µM | Potency [7] | outcome [8] | activity change, negative = inhibition [9] -4.16% | Potency [11] | activity, negative = inhibition ([12]; parasite line A) -1.15% | activity, negative = inhibition ([12]; parasite line B) -2.24% | Potency [13] | Potency [14] | Potency [15] | Potency [16] | Potency [17] | Potency [18] | Potency [19] | Potency [20]

CC(=O)O[C@]1(C(C)=O)CC[C@@H]2[C@@H]3C=C(C)C4=CC(=O)CC[C@@]4(C)[C@H]3CC[C@]21C
-20.2%: max response [9, 21]
-22%: max response [9, 22]
active: Potency [5] 0.00312 µM | Potency [6] 0.0557 µM
inactive: outcome [1] | Potency [2] | activity change, negative = inhibition [3] -7.69% | outcome [4] | Potency [7] | outcome [8] | activity change, negative = inhibition [9] -3.56% | Potency [11] | activity, negative = inhibition ([12]; parasite line A) -0.563% | activity, negative = inhibition ([12]; parasite line B) 2.77% | Potency [13] | Potency [14] | Potency [15] | Potency [16] | Potency [17] | Potency [18] | Potency [19] | Potency [20]

Cc1c(O)c(=O)n(-c2ccccc2)n1C
inactive: outcome [1] | Potency [2] | activity change, negative = inhibition [3] -1.71% | outcome [4] | Potency [5] > 20.6 µM | Potency [6] > 20.6 µM | Potency [7] | outcome [8] | activity change, negative = inhibition [9] -0.744% | Potency [10]
20.7%: max response [9, 21]
19.1%: max response [9, 22]

CC(=O)[C@@]1(O)CC[C@H]2[C@H]3C[C@@H](C)C4=CC(=O)C=C[C@]4(C)[C@@]3(F)[C@@H](O)C[C@]21C
-14.1%: max response [9, 21]
active: Potency [5] 0.00155 µM | Potency [6] 0.00821 µM
inactive: outcome [1] | Potency [2] | activity change, negative = inhibition [3] 5.97% | outcome [4] | Potency [7] | outcome [8] | activity change, negative = inhibition [9] -6.74% | Potency [10] | Potency [11] | activity, negative = inhibition ([12]; parasite line A) -2.85% | activity, negative = inhibition ([12]; parasite line B) -0.507% | Potency [13] | Potency [14] | Potency [15] | Potency [16] | Potency [17] | Potency [18] | Potency [19] | Potency [20]
-19.8%: max response [9, 22]
